Screening results: PubChem BioAssay, National Center for Advancing Translational Sciences (NCATS)
A selection: hits, their analogues and other compounds. The true share with any hit is near 2.6%.
Cruzain noTriton = blocks cruzain activity in detergent-free assay; purified cruzain, Z-FR-AMC fluorescence, no detergent; Potency, µM, hits mostly inhibitors; hit rate 2.3% among 200,000; AID 1476; further: nearly all actives have a fitted effect of over 40% in size
Target sequence (P25779 123-467 limits assumed): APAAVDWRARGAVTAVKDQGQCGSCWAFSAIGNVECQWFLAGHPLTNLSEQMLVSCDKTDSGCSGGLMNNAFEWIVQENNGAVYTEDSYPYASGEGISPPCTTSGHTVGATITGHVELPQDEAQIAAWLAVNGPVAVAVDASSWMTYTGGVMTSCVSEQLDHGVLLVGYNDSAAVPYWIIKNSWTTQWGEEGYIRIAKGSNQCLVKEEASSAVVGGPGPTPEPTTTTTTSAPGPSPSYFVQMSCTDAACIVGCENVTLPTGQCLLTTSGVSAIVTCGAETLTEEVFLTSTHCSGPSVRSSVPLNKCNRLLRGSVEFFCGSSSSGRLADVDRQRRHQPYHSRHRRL
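Purified cruzain at 1.5 nM, pre-incubated 15 min with compound at room temperature in 100 mM sodium acetate pH 5.5, 5 mM DTT, 0.00005% Triton X-100. Reaction started with 2 uM Z-FR-AMC; AMC fluorescence increase over 60 s gives rate.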
Cruzain inh Det = inhibitors of Trypanosoma cruzi cruzain with detergent; P25779; purified cruzain, Z-FR-AMC fluorescence, 0.01% Triton; Potency, µM, actives largely listed as inhibitors; hit rate 0.43% among 200,000; AID 1478; further: nearly all actives have a fitted effect of over 40% in size
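Compounds were screened in titration against cruzain (1.5 nM) with 0.01% Triton X-100 to counter colloidal aggregation. Activity was the AMC fluorescence increase over 60 s after adding 2 uM Z-FR-AMC at pH 5.5.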
Hits are given with their value. The call rests on the fitted dose curve; in most records, active means well fitted curve in the direction sought with a large enough effect; inconclusive means small, poorly fitted or top-dose-only effect, or another doubt; inactive means no such curve, though single readings can be large; an effect the other way counts as inactive or inconclusive.

Screening COc1ccc(C(c2c(C)[nH]n(C(N)=S)c2=O)C(C#N)C#N)cc1 (configuration not stated) returned Cruzain noTriton inactive and Cruzain inh Det inactive.
`Cc1ccc2oc(-c3cc(NC(=O)c4oc5ccccc5c4C)ccc3Cl)nc2c1` gave Cruzain noTriton 3.16µM and Cruzain inh Det inactive.
For COc1cccc(OCc2cc(/C=N/NC(=O)c3ccn[nH]3)ccc2OC)c1 the results were Cruzain noTriton inactive and Cruzain inh Det inactive.
COc1cc(/C=C(\C#N)c2nc3ccccc3[nH]2)cc(Br)c1OCc1ccc(F)cc1 was read as Cruzain noTriton 25.1µM and Cruzain inh Det inactive.
Screening Cc1ccc(S(=O)(=O)c2cc3c(=O)n4ccccc4nc3n(CC3CCCO3)c2=N)cc1C (configuration not stated) returned Cruzain noTriton inactive and Cruzain inh Det 31.6µM.
Cc1ccc(C)c(NC(=O)c2cc(=O)c3cc(C)cc(C)c3o2)c1 was read as Cruzain noTriton inactive and Cruzain inh Det inactive.
O=C(Cc1ccccc1)Nc1nnc(-c2cccs2)s1 was read as Cruzain noTriton 25.1µM and Cruzain inh Det inactive.
For Cc1cc(C)cc(-n2ccn3c(CC(C)(C)CC(=O)O)nnc3c2=O)c1 the results were Cruzain noTriton inactive and Cruzain inh Det inactive.
Screening CCCC(=O)Nc1sc(C)c(-c2ccc(C(C)CC)cc2)c1C#N (configuration not stated) returned Cruzain noTriton 7.9µM and Cruzain inh Det inactive.
`Cc1sc(NC(=S)NC(=O)CCc2ccccc2)c(C(N)=O)c1C` gave Cruzain noTriton 3.98µM and Cruzain inh Det inactive.
Cc1ccc2c(c1Br)C(O)(CC(=O)c1ccc(F)cc1)C(=O)N2 (configuration not stated) was read as Cruzain noTriton inactive and Cruzain inh Det inactive.
`CN(C)c1ccc(C(CNS(=O)(=O)c2ccccc2)N2CCc3ccccc32)cc1` (configuration not stated) gave Cruzain noTriton 16µM and Cruzain inh Det inactive.
`CCCCC[C@H](O)/C=C/[C@@H]1[C@H](C/C=C\CCCC(=O)O)[C@@H](O)C[C@H]1O` gave Cruzain noTriton inactive and Cruzain inh Det inactive.
Screening CCOc1ccc2nc(N/C(N)=N/C(=S)Nc3cccc(C)c3)nc(C)c2c1 returned Cruzain noTriton 32µM and Cruzain inh Det inactive.
Screening CC(/C=C1\SC(=S)N(CC(=O)N2CCN(c3ccccc3)CC2)C1=O)=C\c1ccccc1 returned Cruzain noTriton 10µM and Cruzain inh Det inactive.
For CCOc1ccc2noc3c2c1C(=O)c1ccccc1-3 the results were Cruzain noTriton inactive and Cruzain inh Det inactive.
`Cc1cn(S(=O)(=O)c2ccc(F)c(Cl)c2)cn1` gave Cruzain noTriton inactive and Cruzain inh Det inactive.
For COCCNC(=O)Cn1c(=O)c2cccn2c2ccc(F)cc21 the results were Cruzain noTriton inactive and Cruzain inh Det inactive.
For Cc1cccc(-c2cc(C(=O)Nc3ccc4c(c3)OCCO4)c3ccccc3n2)c1 the results were Cruzain noTriton 32µM and Cruzain inh Det inactive.
`Cc1nc(NC(=O)c2ccccc2)sc1-c1csc(Nc2ccc(Cl)cc2Cl)n1` gave Cruzain noTriton 7.9µM and Cruzain inh Det inactive.
For CSCC[C@H](NC(=O)c1ccc(Cl)c([N+](=O)[O-])c1)c1nc2ccccc2[nH]1 the results were Cruzain noTriton inactive and Cruzain inh Det 14µM.
COc1ccc(/C=C\c2onc(C)c2S(=O)(=O)N2CCC(C(=O)Nc3cccc(C)c3C)CC2)cc1 was read as Cruzain noTriton inactive and Cruzain inh Det inactive.
Screening CN(C)C(=O)c1nc2ccccc2s1 returned Cruzain noTriton inactive and Cruzain inh Det inactive.
`Cc1nc(NC(=O)c2ccccc2)sc1-c1csc(NCc2ccco2)n1` gave Cruzain noTriton 16µM and Cruzain inh Det inactive.
For CCC(=O)N1c2ccc(C)cc2C2=NNC(=S)NC21O (configuration not stated) the results were Cruzain noTriton 0.63µM and Cruzain inh Det inconclusive.
O=C(CSc1ncc2c(n1)-c1cc(Cl)ccc1N(Cc1ccccc1)S2(=O)=O)NCc1ccccc1 was read as Cruzain noTriton 16µM and Cruzain inh Det inactive.
For O=C1c2cccc3cccc(c23)C(=O)N1c1nccs1 the results were Cruzain noTriton inactive and Cruzain inh Det inactive.
For CCCCn1c(=O)[nH]c(=O)c2c1nc(COc1ccc(C#N)cc1)n2CCC the results were Cruzain noTriton inactive and Cruzain inh Det inactive.
For CC(C)Oc1cccc(C(=O)Nc2ccc3oc(-c4ccccc4)nc3c2)c1 the results were Cruzain noTriton inactive and Cruzain inh Det inactive.
COc1cc(Nc2nc(SCc3ccccc3Cl)nc3ccccc23)cc(OC)c1 was read as Cruzain noTriton 15.8µM and Cruzain inh Det inactive.
CC(NC(=O)C(=O)Nc1c2c(nn1-c1ccc(F)cc1)CSC2)c1ccccc1 (configuration not stated) was read as Cruzain noTriton inactive and Cruzain inh Det inactive.
CCOC(=O)c1cc(-c2ccccc2)n(CCC(=O)NC2CCCCC2)c1C was read as Cruzain noTriton inactive and Cruzain inh Det inactive.
`CCNc1oc(-c2ccc(OC)cc2)nc1S(=O)(=O)c1ccc(Br)cc1` gave Cruzain noTriton inactive and Cruzain inh Det inactive.
COCCn1c(=N)c(C(=O)NCCc2ccc(OC)cc2)cc2c(=O)n3cccc(C)c3nc21 was read as Cruzain noTriton inactive and Cruzain inh Det inactive.
For COC(=O)c1ccccc1NC(=O)CN(c1ccc(Cl)cc1)S(=O)(=O)c1ccc(OC)cc1 the results were Cruzain noTriton inactive and Cruzain inh Det inactive.
For COc1ccccc1OCCn1c(C(C)Oc2ccccc2)nc2ccccc21 (configuration not stated) the results were Cruzain noTriton inactive and Cruzain inh Det inactive.
Screening COC(=O)c1c(NC(=O)COc2ccc(C)cc2Br)sc2c1CCCC2 returned Cruzain noTriton inactive and Cruzain inh Det inactive.
For CCOC(=O)CNS(=O)(=O)c1ccc(C)cc1 the results were Cruzain noTriton inactive and Cruzain inh Det inactive.
Screening Cc1ccc(N(C)S(=O)(=O)c2nnc(NC(=O)C3CCCCC3)s2)cc1 returned Cruzain noTriton inactive and Cruzain inh Det inactive.
`Cc1ccc(NC(=O)Cn2c(=O)n(Cc3nc(-c4ccccc4)no3)c(=O)c3cc4c(cc32)OCO4)c(C)c1` gave Cruzain noTriton inactive and Cruzain inh Det inactive.
`COc1cccc(NC(=O)C2CCN(S(=O)(=O)c3c(C)noc3/C=C/c3cccs3)CC2)c1` gave Cruzain noTriton 16µM and Cruzain inh Det inactive.
`COc1ccc(-c2nc3ccccc3s2)cc1NC(=O)c1ccc(C#N)cc1F` gave Cruzain noTriton inactive and Cruzain inh Det inactive.
For CCOC(=O)CC(=O)CSc1nc2ccsc2c(=O)n1Cc1ccccc1 the results were Cruzain noTriton inactive and Cruzain inh Det inactive.
